# Screening results as filed in PubChem.
# pPAFAH FP inh = pPAFAH enzyme inhibitors, primary screen, biochemical, fluorescence polarization, human. Platelet-activating factor acetylhydrolase (Homo sapiens), Q13093. recombinant pPAFAH, FP-rhodamine probe fluorescence polarization. inhibition, % at 3.39 µM. 1.5% of 330,000 active;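 active means inhibition above the mean inhibition across the screen plus 3 SD, cut at about 25% in these data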;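 further: inhibitors block binding of the rhodamine activity-based probe so polarization drops; 0% = enzyme with DMSO and 100% = wells lacking pPAFAH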
# Target sequence (Q13093 whole entry, looked up): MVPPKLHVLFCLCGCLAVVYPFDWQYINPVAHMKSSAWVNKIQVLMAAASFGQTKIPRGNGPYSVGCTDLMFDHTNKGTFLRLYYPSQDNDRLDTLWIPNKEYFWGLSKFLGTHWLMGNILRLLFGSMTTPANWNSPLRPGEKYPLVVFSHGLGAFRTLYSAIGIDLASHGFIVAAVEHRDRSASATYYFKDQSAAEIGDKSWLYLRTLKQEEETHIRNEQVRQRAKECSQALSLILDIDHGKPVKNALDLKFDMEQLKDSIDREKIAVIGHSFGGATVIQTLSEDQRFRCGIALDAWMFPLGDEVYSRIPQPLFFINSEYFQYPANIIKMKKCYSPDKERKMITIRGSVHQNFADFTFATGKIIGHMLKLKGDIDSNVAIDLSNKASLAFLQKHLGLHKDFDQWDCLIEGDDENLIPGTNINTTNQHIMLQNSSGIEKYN
# PAFAH2 FP inh = PAFAH2 enzyme inhibitors, primary screen, biochemical, fluorescence polarization, human | AID 492956, 2010 | Platelet-activating factor acetylhydrolase 2, cytoplasmic (Homo sapiens), Q99487 | inhibition, % at 3.39 µM | recombinant PAFAH2, FP-rhodamine activity probe | 0.99% of 340,000 active;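 active means inhibition above the mean over all tested compounds plus 3 SD, cut at about 30% in these data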;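 further: inhibitors block probe labeling of enzyme so polarization drops; 0% = enzyme with DMSO and 100% = wells lacking PAFAH2 protein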
# PAFAH1B2 FP inh = PAFAH1B2 enzyme inhibitors, primary screen, biochemical, fluorescence polarization, human; Platelet-activating factor acetylhydrolase IB subunit alpha2 (Homo sapiens), P68402; recombinant PAFAH1B2, FP-rhodamine activity probe; inhibition, % at 3.39 µM; 1.2% of 340,000 active; AID 492953, 2010;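 active means inhibition above the mean of all tested compounds plus 3 SD, cut at about 24% in these data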;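 further: 0% = enzyme with DMSO and 100% = wells lacking PAFAH1B2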
# ATG4B inhibitor = ATG4B protease inhibitors, primary screen, biochemical, fluorescence, uHTS; Cysteine protease ATG4B (Homo sapiens), Q9Y4P1; inhibition, % at 8.33 µM; ATG4B cleavage of LC3-PLA2, NBD-HPC fluorescence, 1 h; 0.51% of 340,000 active; in the data active means inhibition above about 40%
# PAFAH1B3 FP inh = PAFAH1B3 enzyme inhibitors, primary screen, biochemical, fluorescence polarization, human. recombinant PAFAH1B3, FP-rhodamine probe. inhibition, % at 3.39 µM. Platelet-activating factor acetylhydrolase IB subunit alpha1 (Homo sapiens), Q15102. 0.28% of 340,000 active. AID 492972, 2010;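 active means inhibition above the screen-wide average of all tested compounds plus 3 SD, cut at about 25% in these data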;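 further: 0% = enzyme with DMSO only and 100% = wells lacking PAFAH1B3 protein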
# DAGLB inh = DAGLB lipase inhibitors, primary screen, biochemical, fluorescence, HTS; 0.059% of 340,000 active; Diacylglycerol lipase-beta (Homo sapiens), Q8NCG7; inhibition, % at 5.17 µM; HEK293T DAGLB membrane lysate, EnzChek fluorogenic substrate; AID 504411, 2011; in the data active means inhibition above about 34%;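 further: 0% = enzyme with vehicle and 100% = wells lacking enzyme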
# pPAFAH confirm = pPAFAH (PLA2G7) enzyme inhibitors, confirmation, biochemical, fluorescence polarization, human. shares compounds with pPAFAH FP inh. recombinant pPAFAH, FP-Rh probe fluorescence polarization. inhibition, % at 3.39 µM. 72% of 2,300 active. AID 463230, 2010;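 active means mean inhibition of the triplicate above the hit cutoff set for the earlier primary screen, cut at about 25% in these data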;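 further: 0% = enzyme with DMSO and 100% = wells lacking pPAFAH enzyme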
# The depositor's hits bear a star; . = no result given. Sampled rows, rich in hits. Any-hit rate of the full collection: about 3%.
SMILES,pPAFAH FP inh,PAFAH2 FP inh,PAFAH1B2 FP inh,ATG4B inhibitor,PAFAH1B3 FP inh,DAGLB inh,pPAFAH confirm
CC(=O)c1cccc(-c2ccc3c(=O)[nH]c(Nc4ccccc4)cc3c2)c1,48.5*,23.2,12.9,18.1,52.5*,-9.4,27.7*
NC(=O)c1ccc(NC(=O)COC(=O)/C=C/c2cccs2)cc1,-1.2,17.2,1.1,12.3,6.2,1.7,.
O=C(CCO)c1ccc(O)cc1,36.9*,14.4,7.2,-14.1,11.3,-0.6,17.2
COc1cccc2c1C(=N)c1c(O)c3c(c(O)c1C2=O)CC(O)(C(C)=O)CC3OC1CC(N)C(O)C(C)O1 (stereo not drawn),.,11.2,11.3,12.2,7.6,12.6,.
COc1cc2[nH]c3c(N4CCN(c5ccccn5)CC4)ncnc3c2cc1OC,69.8*,-3.2,4.2,-17.5,6.9,1.7,57.6*
CCCc1cc2c(-c3ccccc3)cc(=O)oc2cc1OCc1ccc(C(=O)O)o1,53.8*,-2.1,7.5,20.3,-1.2,7.5,47.5*
CN(Cc1ccc(F)cc1)C(=O)c1sccc1-c1ccccc1,.,8.0,12.4,2.6,3.1,-5.1,.
C[C@H](CO)N1C[C@H](C)[C@@H](CN(C)C(=O)Nc2ccc(C(F)(F)F)cc2)Oc2ccc(NC(=O)Nc3ccc(C(F)(F)F)cc3)cc2C1=O,-32.8,-52.0,-34.1,-7.7,-65.5,1.4,.
CCN(CC)S(=O)(=O)c1ccc(C(C)NC(=O)C2CCCN2C(=O)c2cccs2)cc1 (stereo not drawn),-0.3,10.3,2.7,0.3,6.1,-0.8,.
O=C(c1ccc(-c2ccc([N+](=O)[O-])cc2)o1)N1CCN(S(=O)(=O)c2cccs2)CC1,17.5,8.1,12.3,-7.2,3.0,5.9,.
Cc1ccc(C(=O)OCC(=O)c2ccc(CC(=O)N3CCOCC3)s2)c(C)c1,.,6.5,-0.7,8.2,5.1,-0.4,.
C/C(=N\OCc1nc2ccccc2c(=O)n1/N=C/c1cc(C)cc([N+](=O)[O-])c1O)c1ccccc1,45.6*,1.6,0.0,1.0,3.6,0.9,4.3
O=C(Nc1ncc(Cc2ccccc2)s1)C1=NCCN1,9.3,-4.6,3.4,5.6,6.8,0.8,.
CC(C)(C)c1cc(NCCCn2ccnc2)n2ncc(-c3ccc(Cl)cc3)c2n1,39.0*,3.7,0.5,23.1,5.3,3.7,19.1
O=C(N/N=C/c1ccccc1)c1ccc(-c2ccccc2)cc1,69.3*,-9.8,0.2,-1.3,0.1,-4.6,5.6
O=C(O)c1ccc2c(c1)C(=O)/C(=C\c1ccco1)C2=O,53.8*,17.3,11.6,14.4,35.0*,3.5,18.2
S=c1[nH]nc(C2COc3ccccc3O2)o1 (stereo not drawn),44.3*,-3.9,3.0,7.7,-6.0,4.8,4.5
COc1ccc(S(=O)(=O)Nc2cc3c4c(c2)CC(=O)N4CCC3)cc1C,11.7,4.0,1.0,-5.5,-2.1,2.5,.
N#Cc1c(SCC(=O)Nc2nc3ccc(Br)cc3s2)sc2c(O)cc(=O)[nH]c12,51.2*,17.4,11.6,17.4,19.2,22.3,41.7*
COC(=O)C(N)Cc1ccc(O)c(O)c1 (stereo not drawn),13.5,-3.2,1.0,-0.6,7.2,-2.6,.
COc1cccc(/C=C/C(=O)OCC(=O)c2ccc(C)c(C)c2)c1OC,6.6,20.9,0.6,-1.4,0.1,-7.1,.
COc1ccc(CCNC(=O)Cc2ccc(NC3=NC4CS(=O)(=O)CC4S3)cc2)c(OC)c1 (stereo not drawn),36.4*,2.8,4.3,-16.9,4.8,1.8,0.6
Cc1ccc(Nc2cc(C)nn2-c2nc(C)cc(C)n2)cc1,21.0,21.7,1.3,-2.0,0.5,1.4,.
O=C(N/N=C/c1cc([N+](=O)[O-])ccc1O)c1cccc2cc[nH]c12,60.8*,24.3,-3.3,0.6,-9.0,7.9,51.8*
NC(=O)Cn1c(=O)n(Cc2ccco2)c(=O)c2c3c(sc21)CCCCC3,36.4*,13.2,0.5,8.3,1.3,0.3,15.2
COC(=O)CNC(=S)NC(=O)c1ccc(C(C)(C)C)cc1,1.4,3.6,6.0,-0.7,11.6,-4.6,.
